p53 reactivation – restores transcriptional activity of mutant p53; H1299 p53-A138V BP100-luciferase reporter, luminescence, 24 h; Potency, µM (titrated, usually from 92.2 µM), actives largely listed as activators; actives 0.063% (n = 320,000); AID 504706; also: nearly all actives have a fitted effect of over 45% in size
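p53-null H1299 cells stably carrying temperature-sensitive p53-A138V and a BP100-luciferase reporter were pinned with compounds (4-point, 1:5 series) and held 24 hrs at 37 deg C. Luminescence was read 10 min after detection reagent.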
Eya2 inh – Eya2 (human) phosphatase inhibition | O00167 | recombinant Eya2, OMFP fluorescence dephosphorylation (OMFP is methylfluorescein phosphate) | Potency, µM (highest dose often 76.9 µM), hits mostly inhibitors | AID 488837 | actives 0.006% (n = 330,000)
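Eya2 protein (added as 0.2 uM solution) was preincubated with compound for 10 min at ambient temperature in 50 mM HEPES pH 7.5, 50 mM NaCl, 5 uM MgCl2, 0.05% BSA, 1 mM DTT. OMFP (added at 50 uM) then reacted 10 min; fluorescence read at 485/525 nm.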
Integrin act MD – activators of alpha7 integrin expression for muscular dystrophy. alpha7betagal myoblasts, beta-gal FDG fluorescence, 48 h. Potency, µM (titrated, usually from 38.3 µM), hits mostly activators. actives 0.064% (n = 350,000). AID 624291; also: nearly all actives have a fitted effect of over 60% in size
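alpha7betagal+/- myoblasts (passage 13, 250/well) treated 48 h at 37C with compounds at 1:260 dilution of DMSO stock. Lysed, then beta-galactosidase activity read as FDG fluorescence (ex 480/em 540) after 30 min, with pre-read for autofluorescence.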
ClpP mod – qHTS Assay for Activators of ClpP | ATP-dependent Clp protease proteolytic subunit (Bacillus subtilis (strain 168)), P80244 | purified B. subtilis ClpP, FRET peptide cleavage, 20 min | Potency, µM (series often up to 57.5 µM) | actives 1.9% (n = 340,000) | AID 651965, 2013; active = well fitted falling curve with a large enough effect; inconclusive = small, poorly fitted or top-dose-only effect; inactive = no such curve, though single readings can be large or run the other way; also: the source files actives as falling curves though it sought activators and does not explain the sign; nearly all actives have a fitted effect of over 65% in size
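Buffer: 100 mM Tris/HCl pH8, 100 mM KCl, 0.05% low protease BSA, 2.5% glycerol, 0.01% Tween-20. ClpP 10 microg/mL final; 20 min RT; delta FRET normalized to ADEP and DMSO controls.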
MmCpn inh – M. maripaludis TRiC chaperonin inhibition. actives 0.031% (n = 330,000). purified Mm-Cpn ATPase, ADP Transcreener TR-FRET. Potency, µM (titrated, usually from 76.9 µM), most hits filed as inhibitors. AID 504842; also: nearly all actives have a fitted effect of over 80% in size
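ATP (10 uM final) was added to archaeal chaperonin (25 nM final) after 10 min exposure to test compound at 37°C; after 30 min further incubation, ADP was detected by competitive TR-FRET.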
USP2a inh – blocks human ubiquitin-specific protease USP2a. O75604. USP2 core, Ub-CHOP2 coupled fluorogenic reporter, 485/531. Potency, µM (series often up to 38.3 µM), hits mostly inhibitors. AID 463254. actives 0.01% (n = 330,000)
Target sequence (O75604 whole entry, looked up): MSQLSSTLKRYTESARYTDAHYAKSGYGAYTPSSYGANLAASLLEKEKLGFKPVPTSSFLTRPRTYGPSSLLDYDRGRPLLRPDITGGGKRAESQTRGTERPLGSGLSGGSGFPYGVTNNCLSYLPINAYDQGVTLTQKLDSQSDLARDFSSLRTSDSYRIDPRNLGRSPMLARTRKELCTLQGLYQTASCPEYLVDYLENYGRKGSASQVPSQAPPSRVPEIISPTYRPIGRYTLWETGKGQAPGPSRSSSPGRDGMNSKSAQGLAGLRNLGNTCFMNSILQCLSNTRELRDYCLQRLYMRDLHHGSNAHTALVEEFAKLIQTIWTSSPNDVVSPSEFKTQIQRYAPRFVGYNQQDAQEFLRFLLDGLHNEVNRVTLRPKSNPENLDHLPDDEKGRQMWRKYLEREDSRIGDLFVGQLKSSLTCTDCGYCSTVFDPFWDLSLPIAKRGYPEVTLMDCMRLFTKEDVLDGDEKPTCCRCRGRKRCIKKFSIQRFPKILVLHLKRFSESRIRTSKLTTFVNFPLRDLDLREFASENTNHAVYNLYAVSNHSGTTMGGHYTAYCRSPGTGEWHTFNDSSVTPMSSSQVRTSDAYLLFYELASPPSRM
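Deubiquitinase activity read as fluorescence (485/531 nm) after Ub-CHOP2 cleavage activates the enterokinase reporter on its substrate; USP2 core 10nM, Ub-CHOP2 and substrate 25nM each, 30min compound preincubation then 60min RT; data normalized to NEM, curves fitted.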
A number is an active result; . = inactive; ? = inconclusive; / = no result given; [ ] = another dose, or the depositor's remark. The full list was thinned out, with hits kept by preference. Unless noted, calls follow the shape of the dose curve; as a rule, active = well fitted curve in the direction sought with a large enough effect; inconclusive = small, poorly fitted or top-dose-only effect, or another doubt; inactive = no such curve, though single readings can be large; an effect the other way counts as inactive or inconclusive.

SMILES	p53 reactivation	Eya2 inh	Integrin act MD	ClpP mod	MmCpn inh	USP2a inh
Cc1cc(C)cc(C(=O)C[n+]2cccc(Br)c2)c1	/	/	/	.	/	/
CCCCCn1c(-c2ccc(OC)c(OC)c2)nc2ccccc21	/	/	/	.	/	/
COc1ccc(-c2nc(CS(=O)CC(=O)NCc3ccc(C)cc3)c(C)o2)cc1OC (centres undefined)	.	.	.	.	.	.
CCOc1ccc(-c2cc(C)n3nc(C(N)=O)cc3n2)cc1	.	.	.	16µM	.	.
Cc1cccc(OCCn2c(CCNC(=O)C3CCCCC3)nc3ccccc32)c1	/	/	/	.	/	/
C[N+](C)(C)CCN(Cc1ccc(Cl)cc1)c1ccccn1	.	.	.	25.1µM	.	.
N#Cc1nc(-c2ccco2)oc1N1CCN(C(c2ccccc2)c2ccccc2)CC1	.	.	.	6.31µM	.	.
CC(C)c1nc2c(c(=O)c3ccccc3n2C)c(=O)n1-c1ccc(F)cc1	.	.	.	28µM	.	.
COc1cccc(/C=N/Nc2nc3ccccc3n3cnnc23)c1	.	.	.	.	.	.
O=C(Cn1cc(S(=O)(=O)Cc2ccc(F)cc2)c2ccccc21)NCCc1ccccc1	/	/	/	.	/	/
COc1ccc(-c2csc(-n3ncc(C(=O)O)c3C(F)(F)F)n2)cc1	.	.	.	.	.	.
O=C(Nc1nc(-c2cccs2)cs1)c1ccc(S(=O)(=O)N2CCCCC2)cc1	.	.	.	?	44.7µM	.
CCOC(=O)C1CCN(C(=O)Cn2nc(C)n3c(cc4c(OC)cccc43)c2=O)CC1	/	/	/	2.82µM	/	/
COc1ccccc1-c1cc(-c2ccccc2)nc(=O)[nH]1	.	.	.	.	.	.
Cc1cccc(S(=O)(=O)c2c(N)n(Cc3ccco3)c3nc4ccccc4nc23)c1	.	.	.	6.3µM	.	.
CCc1cc(/C=C/c2ccnc3ccccc23)ccc1N(C)C	/	/	/	.	/	/
COc1ccc2[nH]c(C)c(CN3CCC(C)CC3)c(=O)c2c1	.	.	.	10µM	.	.
Cc1ccc2nc(-c3ccc(NC(=O)Cc4cccs4)cc3)[nH]c2c1	.	.	.	?	.	.
CCCn1nc(C(=O)N(C)CC(=O)Nc2ccc(OCC)c(OCC)c2)c2ccccc2c1=O	.	.	.	25µM	.	.
Cc1ccc(OCC(=O)N(Cc2ccccc2)C2CCS(=O)(=O)C2)c([N+](=O)[O-])n1 (centres undefined)	.	.	.	.	.	.
Cc1ccc(CSc2nnc(-c3ccc4c(c3)OCO4)o2)cc1	.	.	.	.	.	.
Cc1ccc2nc(-c3ccc(NC(=O)C4CCCO4)cc3)[nH]c2c1 (centres undefined)	.	.	.	32µM	.	.
CCOc1cccc(C2C=C(c3ccc4c(c3)OCO4)NC(c3cccc(Br)c3)N2)c1O (centres undefined)	/	/	/	.	/	/
Nc1nc(-c2ccco2)nn1S(=O)(=O)c1ccccc1	.	.	.	/	.	.
Cc1cccc(N=C/C(C(=O)C(F)(F)F)=C(\O)c2ccco2)c1	.	.	.	.	.	.
SMILES	p53 reactivation	Eya2 inh	Integrin act MD	ClpP mod	MmCpn inh	USP2a inh
c1ccc2c(c1)[nH]c1c(N3CCC4(CC3)OCCO4)ncnc12	.	.	.	28µM	.	.
Clc1ccccc1OCCNc1nc(NCC2CC2)nc2ccsc12	/	/	/	.	/	/
Cc1ccccc1NC(=O)C1CC(=O)N(c2ccccc2F)C1 (centres undefined)	.	.	.	14µM	.	.
CCN(C(=O)CSc1nc(-c2ccccc2)c(-c2ccccc2)[nH]1)C1CCS(=O)(=O)C1 (centres undefined)	.	.	.	25µM	.	.
Cc1cccc(CSC(=N)N)c1	?	.	.	13µM	.	.
CN1CCN(CCCNC(=O)Cn2c(-c3cccs3)cc3cc(Cl)ccc32)CC1	/	/	/	31.6µM	/	/
CSc1[nH]c(=O)c(C(=O)O)cc1C#N	.	.	.	39.8µM	.	.
CCN1CCN(c2cc3c(cc2F)c(=O)c(S(=O)(=O)c2ccc(OC)cc2)cn3CC)CC1	/	/	/	7.9µM	/	/
